Consider 110 compounds from ChEMBL document CHEMBL3988442, “University of Dundee, Small-Polar-MMV Screening Library” (2021).

Among all 67,000 compounds or so, about 300 (0.45%) showed an effect of 50% or more. Only a selection was taken, and strong results are over-represented in it overall.

For the assay, the target named is Polyketide synthase Pks13 (Mycobacterium tuberculosis (strain ATCC 25618 / H37Rv)) (UniProt I6X8D2). The assay is described as follows: Mycobacterium tuberculosis Polyketide synthase 13 Thioesterase (PKS13). To be noted: 30 µM. Also noted: scale not given: in the data most compounds retested in dose-response had high values. Format: functional.
Polyketide synthase Pks13 (Mycobacterium tuberculosis (strain ATCC 25618 / H37Rv)), sequence (I6X8D2 whole entry): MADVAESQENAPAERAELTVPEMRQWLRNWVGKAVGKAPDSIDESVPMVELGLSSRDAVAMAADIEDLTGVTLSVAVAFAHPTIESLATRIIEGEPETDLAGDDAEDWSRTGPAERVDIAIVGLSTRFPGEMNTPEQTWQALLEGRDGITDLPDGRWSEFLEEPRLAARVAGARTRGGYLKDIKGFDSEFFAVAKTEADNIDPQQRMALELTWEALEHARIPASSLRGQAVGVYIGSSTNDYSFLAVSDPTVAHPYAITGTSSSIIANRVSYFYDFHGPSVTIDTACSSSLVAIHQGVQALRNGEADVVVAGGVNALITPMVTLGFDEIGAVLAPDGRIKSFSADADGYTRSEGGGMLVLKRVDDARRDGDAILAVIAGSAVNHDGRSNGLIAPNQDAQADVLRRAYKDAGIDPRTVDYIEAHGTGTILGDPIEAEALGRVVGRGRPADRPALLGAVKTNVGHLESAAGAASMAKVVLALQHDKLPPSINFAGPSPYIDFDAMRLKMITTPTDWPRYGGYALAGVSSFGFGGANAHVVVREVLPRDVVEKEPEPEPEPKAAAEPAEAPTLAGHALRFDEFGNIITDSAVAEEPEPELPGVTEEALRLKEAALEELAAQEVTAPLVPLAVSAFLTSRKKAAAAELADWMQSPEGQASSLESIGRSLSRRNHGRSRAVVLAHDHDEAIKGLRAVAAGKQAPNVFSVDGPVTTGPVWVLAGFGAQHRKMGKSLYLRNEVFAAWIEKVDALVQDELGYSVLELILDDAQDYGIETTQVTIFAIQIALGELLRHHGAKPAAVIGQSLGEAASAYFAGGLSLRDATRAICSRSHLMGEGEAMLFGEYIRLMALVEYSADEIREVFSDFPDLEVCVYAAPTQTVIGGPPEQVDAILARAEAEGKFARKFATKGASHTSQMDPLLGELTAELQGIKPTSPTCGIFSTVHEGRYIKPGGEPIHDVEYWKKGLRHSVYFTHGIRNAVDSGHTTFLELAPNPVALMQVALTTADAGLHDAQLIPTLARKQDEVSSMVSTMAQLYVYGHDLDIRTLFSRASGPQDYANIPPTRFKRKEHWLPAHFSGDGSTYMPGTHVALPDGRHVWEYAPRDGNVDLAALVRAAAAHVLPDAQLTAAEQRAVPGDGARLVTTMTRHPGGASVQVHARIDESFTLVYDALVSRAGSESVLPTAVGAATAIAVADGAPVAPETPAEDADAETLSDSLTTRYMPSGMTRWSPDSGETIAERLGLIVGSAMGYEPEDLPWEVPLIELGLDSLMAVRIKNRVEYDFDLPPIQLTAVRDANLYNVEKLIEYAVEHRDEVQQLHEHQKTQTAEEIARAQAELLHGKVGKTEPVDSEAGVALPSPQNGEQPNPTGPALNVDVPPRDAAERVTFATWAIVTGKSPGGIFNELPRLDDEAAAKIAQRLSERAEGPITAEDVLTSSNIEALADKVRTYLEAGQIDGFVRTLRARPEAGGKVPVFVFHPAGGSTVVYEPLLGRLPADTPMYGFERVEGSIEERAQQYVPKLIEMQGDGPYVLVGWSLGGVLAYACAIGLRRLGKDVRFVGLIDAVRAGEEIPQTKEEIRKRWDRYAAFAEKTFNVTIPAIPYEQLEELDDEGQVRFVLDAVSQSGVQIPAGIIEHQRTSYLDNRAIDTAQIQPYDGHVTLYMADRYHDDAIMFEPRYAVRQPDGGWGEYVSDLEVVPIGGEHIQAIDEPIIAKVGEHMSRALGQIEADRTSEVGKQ
In the case of `CN(C)[C@H]1C[C@@H](Cc2cc(-c3ccc(F)cc3)on2)C1(C)C`, the Percent Effect is -26.6%.

Regarding `COc1ccccc1C(=O)Nc1ccc([C@@H](O)[C@H]2COCC(=O)N2)cc1`, the Percent Effect is 3.39%. In the case of `Cc1cnc(N2CCC3(CCN(CC4CC4)C3=O)CC2)nc1`, the Percent Effect was 71.3%.

For the compound `CCOC1CC2(CCN(C(=O)Cc3ccccn3)CC2)C1`, the Percent Effect stood at 58.6%. As to `Cc1cc(NCc2cccc(C#N)c2)ccc1Br`, the Percent Effect worked out at 58.5%. As for `CCOc1cc(/C=C/c2ncc(C(=O)O)s2)cc(Br)c1O`, the Percent Effect was 59.8%. Take `O=C(Nc1cccnc1)[C@H]1CN(C2CCCC2)C[C@H]2OCC[C@@H]12`: the Percent Effect is -36.1%. In the case of `C1CCN(CCO[C@@H]2CC[C@H]3[C@H]2OCCN3CC2CCOCC2)C1`, the Percent Effect was -4.73%. Then `O=C1[C@H]2CN(c3ncccn3)C[C@H]2CN1Cc1ccncc1`, with -2.04%; and `COc1ccccc1N1CCC(CNS(=O)(=O)c2cccs2)C1` (stereo not given), with 80.9%. Then `Cc1nn(C)cc1-c1ccnc(N(C)Cc2cnn(C)c2)n1`, with -7.71%; and `Cn1cc(CN2C[C@H]3CCN(C(=O)c4cscn4)C[C@H]3C2)cn1`, with -3.8%. As for `Cc1cc(OCc2cccc(F)c2)ccc1NC(=O)C(C)NC(N)=O` (stereo not given), the Percent Effect was found to be -1.33%. Then `Cc1ccc(C(=O)N2CCC3(CC2)c2ccccc2[C@@H](N)[C@@H]3O)c(=O)[nH]1`, with 70%. Regarding `CC(O)CN1CCC(CNCc2cccc(C(N)=O)c2)CC1` (stereo not given), the Percent Effect worked out at 108%. With `CN(C)[C@H]1C[C@@H](Cc2cc(CO)on2)C1(C)C`, the Percent Effect was -32.8%.

For `c1cnc(N2C[C@H]3CCN(Cc4ccncc4)C[C@H]3C2)nc1`, the Percent Effect is -10.9%. As for `CC(C)c1nc(CN(C)C2CCN(CCNS(C)(=O)=O)C2)no1` (stereo not given), the Percent Effect is 93.5%.

`CC(O)CN1CCC(CNCc2c[nH]nc2C(C)(C)C)CC1` (stereo not given): the Percent Effect worked out at 110%. `Cn1nc(C2CCNC2)c2c(C(=O)NCC(F)(F)F)cc(C3CC3)nc21` (stereo not given): the Percent Effect came to -7.7%. As for `COC[C@H]1CC[C@H]2[C@H](CCN2S(=O)(=O)c2ccccc2)O1`, the figure is 4.33%. For `CNc1ncc(CN(C)C(=O)c2cccc(-n3cnnc3)c2)cn1`, the Percent Effect is -1.45%. With `O=C(C[C@H]1[C@H]2CN(C(=O)CO)C[C@@H]12)Nc1cccnc1`, the Percent Effect is -10.3%.

For the compound `NC(=O)N1CCCN(CCc2nc(-c3cccc(Cl)c3)no2)CC1`, the Percent Effect is 55.5%.

Take `Cc1nc(COC[C@@]23CCC[C@@H]2CN(CC2CCOCC2)C3)cs1`: the Percent Effect is -23.1%. Take `CC(C)Nc1nc2c(cc1C(=O)NCC1CC1)CCNCC2`: the Percent Effect stood at 51.7%. Then `CN(Cc1cncnc1)[C@@H]1CN(Cc2ccco2)C[C@@H]2CCCO[C@@H]21`, with -4.7%. For `CN(C)C[C@@H]1[C@H]2CN(C(=O)c3cc(=O)[nH]c4ccc(F)cc34)C[C@@H]12`, the Percent Effect was 55.8%. With `CC(C)n1cnc(-c2nc(C(=O)NC3CC3)c3ccccn23)c1`, the Percent Effect is 22.1%. `CC(=O)N1CC[C@H]2OCC[C@@H](C(=O)Nc3cccnc3C)[C@H]2C1`: the Percent Effect was 5.14%. For `COC(=O)CNC(=O)c1cn(-c2ccccn2)c(=O)c2ccccc12`, the Percent Effect was 41.4%.

For `COC[C@@]12CCO[C@@H]1CCN(C(=O)COc1ccccc1OC)C2`, the Percent Effect was -28.6%.

For `COc1cccc(-c2cc(NCC(=O)O)nc3[nH]ccc23)n1`, the Percent Effect was 58.3%.

Take `COc1ccc(CN2CC[C@@H]3CN(S(C)(=O)=O)CCO[C@@H]3C2)cc1`: the Percent Effect was -17.7%. For `CS(=O)(=O)c1ccc(-c2nc(C(=O)N3CCCC3)n3ccccc23)cc1`, the Percent Effect is 74.1%. As to `COc1ccccc1N1CCC(CNCc2ccc(C#N)cc2)C1` (stereo not given), the Percent Effect was -12.2%. As for `COc1ccc(CN2C[C@@H]3OCCN(c4ncccn4)[C@@H]3C2)cc1`, the figure is -27.4%; as for `COc1cccc(-c2noc(-c3ccc(NCC(C)O)nc3)n2)c1OC` (stereo not given), 30.5%; as for `CC(=O)NC(C)C(=O)Nc1ccc(OCc2cccc(F)c2)cc1C` (stereo not given), -35.8%. Consider `O=C(C1CC(=O)N(c2ccccc2Br)C1)N1CCCCCC1` (stereo not given), for which the Percent Effect was -11.4%. Turning to `CCCOC(C)Cn1ccc2[nH]c(=O)c(C#N)cc2c1=O` (stereo not given), the Percent Effect was 89.3%. On to `CCn1cc(-c2cc(C(F)F)n3nc(CCC(=O)O)nc3n2)cn1`, for which the Percent Effect was 32.3%. `Cc1noc([C@@H]2CC[C@@H]3[C@@H](CCN3S(=O)(=O)c3cccnc3)O2)n1`: the Percent Effect was 4.22%. For `O=C(COCc1ccccc1Cl)N1CCN(c2cnccn2)CC1`, the Percent Effect was determined as 25.8%. Consider `Cc1oncc1C(=O)N1CC[C@@H]2[C@@H]1CC(=O)N2Cc1cccnc1`, for which the Percent Effect is 10.2%. Consider `Cn1cc(CN2CC[C@@H]3[C@@H]2CCN3C(=O)Cc2cccc(F)c2)cn1`, for which the Percent Effect came to -2.13%. Consider `N#Cc1cccc(N2CCCC(CO)(CCOc3ccccc3)C2)n1` (stereo not given), for which the Percent Effect was 132%. `COc1ccc(C2CCCN2C(=O)c2cc3c([nH]c2=O)CCC3)cc1` (stereo not given): the Percent Effect came out at 57.9%. Then `Oc1cccc(CN2C[C@H]3CC[C@@H]2CN(Cc2ccc(F)cc2)C3)c1`, with -36.6%; and `CNc1cc(C)nc(NCc2cc(C)cc3c(C)c(C)[nH]c23)n1`, with 13%; and `Cc1nccc([C@@H]2C[C@@H]3CCN(Cc4cccs4)C[C@H]3O2)n1`, with -9.54%. Consider `CN(C)C(=O)c1nc(-c2ccc(S(C)(=O)=O)cc2)c2ccccn12`, for which the Percent Effect is 48.7%. Regarding `CC(C)c1nc(CN(C)C2CCN(CCS(C)(=O)=O)C2)no1` (stereo not given), the Percent Effect is -22.6%. In the case of `CC(=O)NCC(=O)N1C[C@H](OCc2cccnc2)[C@H]2COC[C@H]21`, the Percent Effect was -10.5%. `O=C(c1ccco1)N1CCC(n2nc(-c3ccco3)ccc2=O)CC1`: the Percent Effect is 10.8%. On to `CCc1nc(C2CCCN2C(=O)c2ncoc2CC)no1` (stereo not given), for which the Percent Effect is -6.87%. Take `Fc1cnc(N2CCO[C@H]3CN(CC4CCCCC4)C[C@H]32)nc1`: the Percent Effect is -51%. As for `Cc1ccc(Cl)cc1NC(=O)C1CC(=O)N(Cc2ccccn2)C1` (stereo not given), the figure is -5.88%. Then `CN(C(=O)c1ccc(-n2ncc(C#N)c2N)cc1)C1CCCC1`, with -1.63%. On to `COCCN1CCCC2(CCN(c3nccc4ccccc34)C2)C1=O` (stereo not given), for which the Percent Effect is 10.3%.

As for `CCOC(=O)[C@]12CCCN(Cc3cccs3)C[C@H]1CN(C(C)C)C2`, the Percent Effect is -0.678%. In the case of `Cc1cccc(CN2C[C@@H](NC(=O)C3CCC3)[C@H]3COC[C@H]32)n1`, the Percent Effect was -33.3%.

Consider `O=C1C[C@H]2CC[C@@H](CN1)N2C1CCSCC1`, for which the Percent Effect was -1.94%. Consider `Cc1ccc(C(=O)N2CCN(c3ncnc4nc(N)ccc34)CC2)cc1`, for which the Percent Effect amounted to -11.7%. Turning to `CN(C)C[C@]12COC[C@H]1CN(Cc1ccc3ccccc3n1)C2`, the Percent Effect came to -18.2%. As for `Cc1cccc(CN2C[C@@H]3CCCO[C@@H]3[C@H](Nc3ccccn3)C2)n1`, the figure is -13.2%; as for `Cn1ccnc1CN1CC[C@@H]2[C@@H](CCC(=O)N2CCc2c[nH]cn2)C1`, -26.1%.

With `Cc1cnn(CCNCC(=O)NCCOc2ccccc2)c1`, the Percent Effect was -11.4%.

As for `Cc1c(C(=O)N2CCC2)nnn1-c1ccc2ncccc2c1`, the Percent Effect was -7.58%. For `CCN(Cc1nc2c(cnn2C)c(=O)[nH]1)c1cccc(F)c1`, the Percent Effect came to -8.73%.

For `CN1CCN2C[C@@H](CO)[C@H](c3ccccc3)[C@H]2C1`, the Percent Effect is 1.92%. Turning to `Cc1nnc(C[C@@H]2COC[C@H]3CN(C(=O)c4ccco4)C[C@@H]23)o1`, the Percent Effect is -27.6%.

On to `CN(C)C(=O)c1cnc(-c2ccc3c(c2)OCO3)s1`, for which the Percent Effect was found to be 70.4%. As for `CC(=O)NCCNC(=O)c1sc(-c2ccc(Cl)s2)nc1C`, the figure is 33.9%; as for `CCC(CC)CN1C[C@@H]2OCCN(Cc3cnn(C)c3)[C@@H]2C1`, -3.42%; as for `C[C@H]1C[C@@H]2CCN(C(=O)c3cccn3C)C[C@H]2O1`, -23.4%. For the compound `N#CCCCS(=O)(=O)N1CCC(CSc2ccccc2)C1` (stereo not given), the Percent Effect is -31.5%.

Turning to `CCNC(=O)NCCCn1nc2ccccn2c1=O`, the Percent Effect was 0.265%.

`CC(C)CN1CCS(=O)(=O)[C@@H]2CCN(S(=O)(=O)N(C)C)CC[C@@H]21`: the Percent Effect was -30.1%.

Turning to `Cc1cccc(C)c1Oc1ncccc1CNC(=O)C1(C)CCCNC1` (stereo not given), the Percent Effect was -21.7%. Take `Cn1nccc1CCC(=O)N1CCC(c2cnccn2)CC1`: the Percent Effect is -6.75%. Turning to `Cc1cc(-c2cnn(CCNC(=O)C3CC3)c2C2CC2)on1`, the Percent Effect is -12%. As to `COc1ccc(C2(C(=O)N3CC[C@@]4(O)CCNC[C@H]4C3)CCCC2)cc1`, the Percent Effect is -3.94%. Consider `Cc1nc(CN2C[C@H]3C[C@H](C(=O)NCC4CC4)N(C)[C@H]3C2)cs1`, for which the Percent Effect was 16.8%. Then `Cc1cc(N2CCN(C(=O)[C@@H]3C[C@@H]4C=C[C@H]3C4)CC2)cc(C)n1`, with -10.7%; and `Clc1cccc(-c2noc(CCN3CCN(c4ccncc4)CC3)n2)c1`, with -57.2%. In the case of `CCc1ccc(NC(=O)N2C[C@H]3C[C@H](C(=O)N4CCCC4)[C@@H](C2)O3)cc1`, the Percent Effect is -33.7%. Take `CN(C)c1ncc2c(n1)C1(CCN(Cc3cccnc3)C1)COC2` (stereo not given): the Percent Effect was -30.2%. In the case of `COc1ccc(CCNC(=O)C(C)Nc2ccc(C)c(C)c2)cc1` (stereo not given), the Percent Effect came out at 1.46%. As for `Cc1ccc(C(=O)N2CC[C@H]3[C@@H]2CCC(=O)N3c2cccnc2)o1`, the Percent Effect worked out at -561%.

On to `N#Cc1ccc(C(=O)O)nc1/C=C/c1cccc(Br)c1`, for which the Percent Effect was determined as -10.3%. For `CCC1(C)Cc2ccccc2-c2nc(NCCO)nc(O)c21` (stereo not given), the Percent Effect worked out at 55.8%. With `COc1ccccc1N1CCC(CNCc2cccc(C#N)c2)C1` (stereo not given), the Percent Effect came to 14.1%. Regarding `COc1ccccc1CN1CCCC(Cc2nccnc2N)C1` (stereo not given), the Percent Effect was -2.41%. For `COCCN1C(=O)[C@H]2CC[C@@H]1CN(c1ncccn1)C2`, the Percent Effect is 1.06%. With `CCOCCN1Cc2ncn(C)c2C(COCC2CCOCC2)C1` (stereo not given), the Percent Effect was found to be 55.1%. As for `CCC(=O)NCC(CC)Oc1cccc(F)c1` (stereo not given), the Percent Effect is -2.34%.

Consider `CN(C)C(=O)c1cn[nH]c1C1(C)CCN(c2ncccn2)CC1`, for which the Percent Effect turned out to be 72.9%. Then `CSc1ccc2cc(CN(C)CCCN(C)C)c(=O)[nH]c2c1`, with 6.22%. `CNC(=O)c1cc2c(nc1NCC1CC1)CCN(S(C)(=O)=O)CC2`: the Percent Effect is 55.9%.

For the compound `CCOCC(=O)N1C[C@@H]2CC[C@H](C1)N(Cc1ccccn1)C2=O`, the Percent Effect came to -4.9%.

Regarding `CNC(=O)CN([C@H]1C[C@H]2CCOC[C@H]2C1)S(=O)(=O)c1ccccc1`, the Percent Effect was -2.79%. As to `CC(C)N1CCCC(c2cc(C(F)(F)F)nc3nccn23)C1` (stereo not given), the Percent Effect is 24.5%. Then `Cc1ccc(S(=O)(=O)n2ccn(C(=O)COc3ccccc3)c2=O)cc1`, with -1%; and `CC(C)(C)c1nc(CN(CCC2CCCCC2)CC(N)=O)no1`, with 57.2%; and `CC(C)CCC(=O)NC(C)c1nnc2n1CCCCC2` (stereo not given), with -2.75%.

As to `Fc1cnc(N2CCO[C@H]3CN(CC4CCCC4)C[C@H]32)nc1`, the Percent Effect was -14.5%. Turning to `O=C(C1CC(F)(F)C1)N1C[C@@H]2CN(Cc3ccoc3)CCO[C@@H]2C1`, the Percent Effect is -7.81%. Turning to `COC(=O)CNC(=O)c1nc(Cl)sc1C(C)C`, the Percent Effect was determined as -1.24%. For the compound `COc1cccc(N2CCN(C(=O)C(O)c3cccc(Cl)c3)CC2=O)c1` (stereo not given), the Percent Effect is -13.9%.
